Experimental data as given in PubChem BioAssay (NCATS).
Inconclusive results are not listed. Where a call stands in place of a potency, no number is given. Calls of active or inactive are those of the source. Calls follow the shape of the dose curve; as a rule, active = well fitted curve in the direction sought with a large enough effect; inconclusive = small, poorly fitted or top-dose-only effect, or another doubt; inactive = no such curve, though single readings can be large; an effect the other way counts as inactive or inconclusive.

Experiment: Cell Viability - LYMP2-001 (AID 921); also: nearly all actives have a fitted effect of over 70% in size
Conditions: LYMP2-001 lymphoblastoid cell viability; series mostly up to 92.2 µM
Procedure, shortened: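 Cellular ATP loss read by luciferase luminescence after 24 h compound exposure at 37 C in complete medium. LYMP2-001 lymphoblastoid cells, 2500/well; qHTS concentration-response data fitted with Hill equation for AC50.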
For `OC[C@H]1O[C@@H]2O[C@H]3[C@H](O)[C@@H](O)[C@@H](O[C@H]4[C@H](O)[C@@H](O)[C@@H](O[C@H]5[C@H](O)[C@@H](O)[C@@H](O[C@H]6[C@H](O)[C@@H](O)[C@@H](O[C@H]7[C@H](O)[C@@H](O)[C@@H](O[C@H]1[C@H](O)[C@H]2O)O[C@@H]7CO)O[C@@H]6CO)O[C@@H]5CO)O[C@@H]4CO)O[C@@H]3CO`, the Potency was “inactive”.
For `Cc1ccc(S(=O)(=O)O)cc1C`, the Potency was “inactive”.
In the case of `OCl`, the Potency is reported as “inactive”.
In the case of `CCOC(C)OCC`, the Potency is reported as “inactive”.
In the case of `C[C@H](CCC(=O)O)[C@H]1CC[C@H]2[C@@H]3[C@H](O)C[C@@H]4C[C@H](O)CC[C@]4(C)[C@H]3C[C@H](O)[C@]12C`, the Potency is reported as “inactive”.
With `CC(C)O` the Potency was “inactive”.
In the case of `Oc1cccc(O)c1O`, the Potency is reported as “inactive”.
With `OCC(O)CO` the Potency was “inactive”.
With `Nc1ccc(N=Nc2ccccc2)c(N)n1` the Potency was “inactive”.
In the case of `CO/N=C(/C(=O)N[C@@H]1C(=O)N2C(C(=O)O)=C(COC(N)=O)CS[C@H]12)c1ccco1`, the Potency is reported as “inactive”.
With `Oc1ccc(/C=C/c2cc(O)cc(O)c2)cc1` the Potency was “inactive”.
For `ClC(Cl)Cl`, the Potency was “inactive”.
For `Cc1ncc[nH]1`, the Potency was “inactive”.
In the case of `C/C=C/C=C/C(=O)O`, the Potency is reported as “inactive”.
For `c1ccc2ccccc2c1`, the Potency was “inactive”.
For `O=P(O)(O)O`, the Potency was “inactive”.
For `OCc1ccccc1`, the Potency was “inactive”.
For `NCCN`, the Potency was “inactive”.
For `OB(O)O`, the Potency was “inactive”.
With `CC[C@H]1OC(=O)[C@H](C)[C@@H](O[C@H]2C[C@@](C)(OC)[C@@H](O)[C@H](C)O2)[C@H](C)[C@@H](O[C@@H]2O[C@H](C)C[C@H](N(C)C)[C@H]2O)[C@](C)(O)C[C@@H](C)CN(C)[C@H](C)[C@@H](O)[C@]1(C)O` the Potency was “inactive”.
In the case of `COC(=O)c1ccccc1O`, the Potency is reported as “inactive”.
With `CC1=CCC2CC1C2(C)C` (stereo not drawn) the Potency was “inactive”.
In the case of `Nc1ncnc2c1ncn2[C@H]1CC[C@@H](CO)O1`, the Potency is reported as “inactive”.
With `CCCCO` the Potency was “inactive”.
In the case of `CCCCC`, the Potency is reported as “inactive”.
In the case of `C[C@H](CCC(=O)O)[C@H]1CC[C@H]2[C@@H]3CC[C@@H]4C[C@H](O)CC[C@]4(C)[C@H]3C[C@H](O)[C@]12C`, the Potency is reported as “inactive”.
With `NC(N)=O` the Potency was “inactive”.
For `Nc1nccs1`, the Potency was “inactive”.

Experiment: Confirmation and Secondary Assay for Modulators of Hemoglobin Beta Chain Splicing at IVS2 705 locus (AID 930);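 also: GFP fluorescence per well restored by corrected splicing of the IVS2-705 intron in EGFP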; also: potency is read from the fitted curve at half-maximal effect
Conditions: HeLa EGFP-705 splicing reporter, GFP fluorescence, 48 h; series mostly up to 46.1 µM
Procedure, shortened: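 Assay measures total GFP intensity per well in HeLa EGFP-705 cells after 2 days with compound; mis-splicing normally truncates EGFP, so fluorescence indicates corrected splicing.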
For `Cc1cccc(C)c1NC(=O)C1CCCCN1C` (stereo not drawn), the Potency was “inactive”.
In the case of `Nc1ccc(N=Nc2ccccc2)c(N)n1`, the Potency is reported as 20 µM (active).
With `Nc1ncnc2c1ncn2[C@H]1CC[C@@H](CO)O1` the Potency was “inactive”.
In the case of `NC(N)=O`, the Potency is reported as “inactive”.
For `Nc1nccs1`, the Potency was “inactive”.
